Reference: PubChem BioAssay (EPA / NIEHS)
“And” between values parts separate entries of the source, which are not always exact repeats. Equal entries are not always repeated. Some compounds were tested as several samples or in several runs, with calls that do not always agree. The source made the active and inactive calls. The calls were made as follows: active = hit-call score of the fitted dose curve at least 0.9, where 1 is the maximum; inactive = score below 0.9.

Tests used:
[1] = APR_HepG2_P-H2AX_72hr: Apredica 72-hour HepG2 Assay for H2AX Phosphorylation (AID 2282916); details: imaging, actives raise or lower the signal;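 also: phospho-histone H2A.x immunostain intensity per cell marking DNA damage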
Summary of the method: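 Phospho-H2A.x imaging endpoint in HepG2 after 72 hr compound exposure (0.39–200 uM, duplicate wells). Activity derived by bidirectional curve fitting with DMSO as baseline.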

[2] = APR_HepG2_MitoMembPot_72hr: Apredica 72-hour HepG2 Assay for Mitochondrial Membrane Potential (AID 2282917); details: imaging, actives raise or lower the signal
Summary of the method: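 HepG2 cells dosed 72 hr with compound at 0.39–200 uM in duplicate, 0.5% v/v DMSO final. Mitochondria stained with 250 nM MitoTracker Red CMXRos for 30 min before formaldehyde fixation, imaged by high-content fluorescence; bidirectional fit versus DMSO.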

[3] = APR_HepG2_P-H2AX_24hr: Apredica 24-hour HepG2 Assay for H2AX Phosphorylation (AID 2282920); details: high-content imaging, actives raise or lower the signal
Summary of the method: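 HepG2 human liver cells were exposed for 24 hr to compounds at 0.39–200 uM in duplicate, with 0.5% v/v DMSO final. Fixed cells were immunostained for phospho-histone H2A.x plus Hoechst 33342, imaged by HCS fluorescence, and fitted bidirectionally against DMSO.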

[4] = APR_HepG2_StressKinase_72hr: Apredica 72-hour HepG2 Assay for Stress Kinase (AID 2282921); details: HepG2 stress kinase (phospho-c-Jun) imaging, actives raise or lower the signal
Summary of the method: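 Stress kinase signal reflects nuclear phospho-c-Jun staining in fixed, permeabilized cells exposed 72 h to compound at 0.39–200 uM; DMSO-normalized, fitted for increases or decreases.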

[5] = APR_HepG2_StressKinase_24hr: Apredica 24-hour HepG2 Assay for Stress Kinase (AID 2282922); details: HepG2 stress kinase (phospho-c-Jun) imaging, actives raise or lower the signal
Summary of the method: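 Read-out: phospho-c-Jun immunofluorescence (Cy3 secondary) quantified by high-content imaging at 20x, nuclei defined by Hoechst 33342. Human HepG2 liver cells dosed 24 hr, 0.39–200 uM, DMSO 0.5% v/v; gain or loss of signal fitted relative to DMSO.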

[6] = APR_HepG2_p53Act_72hr: Apredica 72-hour HepG2 Assay for p53 Activation (AID 2282923); details: high-content imaging, actives raise or lower the signal;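 also: average cellular p53 protein immunofluorescence intensity in HepG2 cells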
Summary of the method: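 Fixed-cell p53 staining (sheep primary, Cy5 secondary) measured by fluorescence imaging following 72 hr treatment at 0.39–200 uM in 0.5% DMSO; DMSO served as negative control and baseline.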

[7] = APR_HepG2_MitoMass_72hr: Apredica 72-hour HepG2 Assay for Mitochondrial Mass (AID 2282924); details: high-content imaging, actives raise or lower the signal;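 also: MitoTracker Red CMXRos stain intensity per cell imaged as mitochondrial mass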
Summary of the method: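 Read-out: MitoTracker Red fluorescence intensity from automated imaging (20x, six fields per well) in human HepG2 liver cells. Dosing ran 72 hr, 0.39–200 uM, 0.5% DMSO; bidirectional curve fitting versus DMSO baseline.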

[8] = target: CCAAT/enhancer-binding protein beta (Homo sapiens) (UniProt P17676); experiment: ATG_C_EBP_CIS: Attagene CIS-FACTORIAL HepG2 Assay for human CCAAT/Enhancer Binding Protein (C/EBP) beta (AID 2282927); details: HepG2 Attagene cis-factorial transcription factor reporter; actives raise or lower the signal
CCAAT/enhancer-binding protein beta (Homo sapiens), sequence (P17676 whole entry, looked up): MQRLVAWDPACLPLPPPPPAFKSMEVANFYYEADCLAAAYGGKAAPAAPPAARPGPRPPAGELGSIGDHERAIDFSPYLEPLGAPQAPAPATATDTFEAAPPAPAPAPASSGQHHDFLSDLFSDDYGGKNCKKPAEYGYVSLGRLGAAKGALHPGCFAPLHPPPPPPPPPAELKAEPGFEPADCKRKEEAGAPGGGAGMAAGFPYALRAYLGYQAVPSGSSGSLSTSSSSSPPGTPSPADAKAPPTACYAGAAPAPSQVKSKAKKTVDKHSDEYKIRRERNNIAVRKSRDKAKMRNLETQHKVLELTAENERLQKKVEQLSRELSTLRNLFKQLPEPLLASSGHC
Summary of the method: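 HepG2, transient MRTU transfection, 24 h treatment. RT-PCR plus CE fluorescence; DMSO negative control, bidirectional fit.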

[9] = ATG_CMV_CIS: Attagene CIS-FACTORIAL HepG2 Assay for human CMV (Internal Marker) (AID 2282928); details: HepG2 CMV promoter reporter, transcription factor profiling; actives raise or lower the signal;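 also: endpoint acts as a background internal control marker rather than a target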
Summary of the method: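 24 h chemical treatment, HepG2 with transient multi-reporter transfection; RNA → oligo(dT) RT → PCR → 6-FAM extension → HpaI digest → CE fluorescence. Bidirectional fit, DMSO negative control.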

[10] = ATG_DR4_LXR_CIS: Attagene CIS-FACTORIAL HepG2 Assay for human Liver X Receptor (LXR), DR4 submotif (AID 2282929); details: HepG2 Attagene DR4 cis-reporter, mRNA transcription; AC50: actives raise or lower the signal unless noted; outcome: actives raise or lower the signal unless noted
Summary of the method: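 HepG2 cells were transiently transfected with multiple cis-regulated reporter units and dosed for 24 hours. The DR4 reporter mRNA was quantified by RT-PCR, 6-FAM labelling and capillary electrophoresis. Bidirectional fits used DMSO as baseline.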

[11] = target: Aryl hydrocarbon receptor (Homo sapiens) (UniProt P35869); experiment: ATG_Ahr_CIS: Attagene CIS-FACTORIAL HepG2 Assay for human Aryl Hydrocarbon Receptor (Ahr) (AID 2282930); details: HepG2 AhR cis-factorial reporter transcription; actives raise or lower the signal
Aryl hydrocarbon receptor (Homo sapiens), sequence (P35869 whole entry, looked up): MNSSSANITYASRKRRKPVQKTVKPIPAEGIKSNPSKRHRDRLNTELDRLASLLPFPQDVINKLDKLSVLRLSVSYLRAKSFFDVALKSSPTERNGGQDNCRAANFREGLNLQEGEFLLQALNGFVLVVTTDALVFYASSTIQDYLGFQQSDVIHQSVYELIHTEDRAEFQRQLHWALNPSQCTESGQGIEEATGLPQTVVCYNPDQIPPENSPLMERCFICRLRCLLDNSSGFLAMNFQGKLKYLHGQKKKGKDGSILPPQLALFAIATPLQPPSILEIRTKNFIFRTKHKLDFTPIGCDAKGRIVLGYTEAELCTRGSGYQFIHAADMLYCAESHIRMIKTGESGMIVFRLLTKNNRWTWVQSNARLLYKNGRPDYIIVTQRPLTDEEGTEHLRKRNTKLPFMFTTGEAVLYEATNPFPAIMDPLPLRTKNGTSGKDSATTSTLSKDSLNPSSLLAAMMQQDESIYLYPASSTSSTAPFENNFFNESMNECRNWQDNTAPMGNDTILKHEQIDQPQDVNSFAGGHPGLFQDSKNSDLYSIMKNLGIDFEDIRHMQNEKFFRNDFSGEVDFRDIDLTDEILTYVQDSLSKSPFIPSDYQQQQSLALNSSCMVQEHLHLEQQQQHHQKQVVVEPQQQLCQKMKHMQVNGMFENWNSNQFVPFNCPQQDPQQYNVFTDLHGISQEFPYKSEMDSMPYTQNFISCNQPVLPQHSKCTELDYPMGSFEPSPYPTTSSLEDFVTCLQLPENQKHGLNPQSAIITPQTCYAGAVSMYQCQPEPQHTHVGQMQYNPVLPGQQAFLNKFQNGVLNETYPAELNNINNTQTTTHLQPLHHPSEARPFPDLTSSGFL
Summary of the method: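 Endogenous factor activity is tracked through cis-promoter reporter units transfected into HepG2 cells. Transcript levels at 24 h are read by fluorescent RT-PCR and capillary electrophoresis, with activity in either direction scored relative to DMSO.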

[12] = ATG_AP_2_CIS: Attagene CIS-FACTORIAL HepG2 Assay for human Activator Protein 2 (AP-2) (AID 2282932); details: HepG2 AP-2 cis-reporter, Attagene transcription factor profiling; AC50: actives raise or lower the signal unless noted; outcome: actives raise or lower the signal unless noted
Summary of the method: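 Read-out: fluorescent reporter mRNA via RT-PCR and capillary electrophoresis, 24 h post-dose in transiently transfected HepG2. Endogenous factors drive cis-promoter reporters; gain or loss of signal fitted bidirectionally against DMSO.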

[13] = ATG_BRE_CIS: Attagene CIS-FACTORIAL HepG2 Assay for human Bone Morphogenetic Protein (BMP) Response Element (BRE) (AID 2282933); details: HepG2 BMP response element reporter, Attagene transcription factor profiling; actives raise or lower the signal
Summary of the method: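 Read-out: reporter mRNA induction quantified by RT-PCR and capillary electrophoresis after 24 h chemical exposure of transfected HepG2 cells. Endogenous factor activity on the BMP response element; gain or loss fitted against DMSO baseline.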

[14] = target: Retinoic acid receptor alpha (Homo sapiens) (UniProt P10276); experiment: ATG_DR5_RAR_CIS: Attagene CIS-FACTORIAL HepG2 Assay for human Retinoic Acid Receptor Alpha (RARE), DR5 submotif (AID 2282934); details: HepG2 Attagene cis-factorial RARE DR5 reporter, mRNA; actives raise or lower the signal;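 as to AC50: reporter responds to endogenous RAR alpha beta and gamma in HepG2 not RARA alone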
Retinoic acid receptor alpha (Homo sapiens), sequence (P10276 whole entry, looked up): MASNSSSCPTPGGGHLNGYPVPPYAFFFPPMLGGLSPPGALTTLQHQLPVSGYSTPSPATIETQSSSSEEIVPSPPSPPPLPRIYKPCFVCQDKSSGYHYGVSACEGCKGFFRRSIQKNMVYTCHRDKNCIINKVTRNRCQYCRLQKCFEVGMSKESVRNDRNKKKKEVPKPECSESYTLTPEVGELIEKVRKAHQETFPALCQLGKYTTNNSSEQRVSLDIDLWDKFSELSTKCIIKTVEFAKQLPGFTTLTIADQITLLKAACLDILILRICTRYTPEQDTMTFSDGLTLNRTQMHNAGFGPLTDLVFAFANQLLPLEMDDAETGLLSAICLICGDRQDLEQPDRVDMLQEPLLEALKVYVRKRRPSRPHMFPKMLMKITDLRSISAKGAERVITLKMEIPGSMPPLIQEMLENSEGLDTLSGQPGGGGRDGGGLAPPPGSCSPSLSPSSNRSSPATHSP
Summary of the method: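 After 24 h of chemical exposure, transiently transfected HepG2 cells were lysed for total RNA; the DR5-regulated reporter transcript was quantified via RT-PCR and capillary electrophoresis, with activity fitted bidirectionally against DMSO.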

[15] = target: Transcription factor E2F1 (Homo sapiens) (UniProt Q01094); experiment: ATG_E2F_CIS: Attagene CIS-FACTORIAL HepG2 Assay for human E2F Transcription Factor 1 (AID 2282935); details: HepG2 Attagene cis-reporter, E2F reporter RNA transcripts; actives raise or lower the signal
Transcription factor E2F1 (Homo sapiens), sequence (Q01094 whole entry, looked up): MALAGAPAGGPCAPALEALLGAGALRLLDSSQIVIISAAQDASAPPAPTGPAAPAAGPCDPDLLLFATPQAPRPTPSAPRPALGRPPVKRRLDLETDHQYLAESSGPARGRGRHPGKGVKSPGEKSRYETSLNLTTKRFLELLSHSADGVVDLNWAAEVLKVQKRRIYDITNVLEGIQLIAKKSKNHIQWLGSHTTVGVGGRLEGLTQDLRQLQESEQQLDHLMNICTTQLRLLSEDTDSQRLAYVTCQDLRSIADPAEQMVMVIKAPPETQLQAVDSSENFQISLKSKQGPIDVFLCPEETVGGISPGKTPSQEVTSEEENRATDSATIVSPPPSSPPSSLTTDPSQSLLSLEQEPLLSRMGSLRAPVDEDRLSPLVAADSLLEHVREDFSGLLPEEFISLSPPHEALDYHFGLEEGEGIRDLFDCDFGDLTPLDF
Summary of the method: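 Transient MRTU transfection of HepG2; 24 h compound exposure; RNA → oligo(dT) RT → PCR → FAM label → HpaI cut → CE fluorescence. Gain/loss of signal fit against DMSO.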

[16] = ATG_E_Box_CIS: Attagene CIS-FACTORIAL HepG2 Assay for human Enhancer Box (E-box) (AID 2282936); details: HepG2 E-box cis-reporter transcription, actives raise or lower the signal
Summary of the method: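 Transiently transfected HepG2, endogenous TF-driven reporters, 24 h dosing. Readout: RT-PCR plus capillary electrophoresis of fluorescent reporter fragments. Gain or loss of signal fitted bidirectionally against DMSO baseline.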

[17] = ATG_CRE_CIS: Attagene CIS-FACTORIAL HepG2 Assay for human cAMP Responsive Element (CRE) binding protein 3 (AID 2282926); details: HepG2 CRE cis-reporter, Attagene multiplexed mRNA; actives raise or lower the signal
Summary of the method: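 Capillary electrophoresis of 6-FAM-labelled, HpaI-digested PCR products quantified reporter transcripts. These came from HepG2 transiently transfected with cis-element reporters and exposed to test chemicals for 24 hours, with DMSO defining baseline activity.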

[18] = ATG_AP_1_CIS: Attagene CIS-FACTORIAL HepG2 Assay for human Activator Protein 1 (AP-1) (AID 2282931); details: HepG2 Attagene cis-factorial AP-1 reporter mRNA; actives raise or lower the signal
Summary of the method: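 HepG2 cells transiently transfected with cis-element-driven reporter transcription units, dosed for 24 hours. Reporter mRNA measured by RT-PCR, 6-FAM labelling, HpaI digestion and capillary electrophoresis. Bidirectional fitting against DMSO baseline.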

[19] = APR_HepG2_MicrotubuleCSK_72hr: Apredica 72-hour HepG2 Assay for Microtubule CSK Stabilty (AID 2282919); details: HepG2 microtubule cytoskeleton, high-content imaging, actives raise or lower the signal
Summary of the method: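 HepG2, 72 hr cmpd exposure, 0.39–200 uM (10 pts, duplicate), 0.5% DMSO. 3.7% formaldehyde fix, 0.5% Triton perm, anti-alpha-tubulin/Cy5 plus Hoechst. HCS fluorescence intensity; bidirectional fit vs DMSO baseline; taxol as positive control.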

[20] = APR_HepG2_NuclearSize_72hr: Apredica 72-hour HepG2 Assay for Nuclear Size (AID 2282925); details: high-content imaging, actives raise or lower the signal
Summary of the method: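 Read-out: nuclear diameter from Hoechst 33342 images (ArrayScan, 20x, six fields/well), via cell-cycle image analysis. HepG2 were dosed 0.39–200 uM for 72 hr in 0.5% DMSO. Bidirectional fit relative to DMSO.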

Measured: AC50

CS(=O)(=O)c1ccc([C@@H](CC2CCCC2)C(=O)Nc2cnccn2)cc1Cl
active: [9] 136 µM | [10] 29.1 µM | [11] 68.4 µM | [13] 127 µM
not listed: [17] | [18] | [19] | [20]
inactive: all other assays above

CCCCc1oc2ccccc2c1C(=O)c1cc(I)c(OCCN(CC)CC)c(I)c1
inactive: [2] | [4] | [13] | [15] | [16]
active: [1] 75.5 µM | [3] 51.7 µM | [5] 58.2 µM | [6] 75.5 µM | [7] 52.6 µM | [17] 20.9 µM | [8] 95 µM | [9] 20 µM | [10] 18.4 µM | [11] 55.1 µM | [18] 20.2 µM | [12] 130 µM

CN(C)CCOC(c1ccccc1)c1ccccc1
active: [1] 114 µM | [10] 150 µM | [11] 64 µM | [16] 60.6 µM
not listed: [6] | [19] | [20]
inactive: all other assays above

O=C1NS(=O)(=O)c2ccccc21
not listed: [4] | [5] | [6] | [11] | [12]
inactive: all other assays above

CC(C)c1c(C(=O)Nc2ccccc2)c(-c2ccccc2)c(-c2ccc(F)cc2)n1CC[C@@H](O)C[C@@H](O)CC(=O)O
inactive: [17] | [8] | [9] | [18] | [13] | [14] | [15] | [16]
active: [9] 25.6 µM | [10] 136 µM and 42.6 µM | [14] 161 µM | [16] 28.2 µM

Oc1cc2ccccc2cc1O
active: [11] 21.1 µM | [18] 70.2 µM
inactive: [17] | [8] | [9] | [10] | [12] | [13] | [14] | [15]

Cc1cc(C(C)(C)C)c(O)c(C(C)(C)C)c1
inactive: [17] | [8] | [10] | [11] | [12] | [13] | [15] | [16]
active: [8] 14.6 µM | [9] 25.3 µM and 60 µM | [10] 33.4 µM | [18] 50.7 µM and 80.6 µM | [16] 56.6 µM

CCc1cccc(CC)c1N(COC)C(=O)CS(=O)(=O)O
inactive: [17] | [8] | [9] | [10] | [11] | [18] | [12] | [13] | [14] | [15]

CC(C)(C)c1ccc(O)c(O)c1
active: [17] 47.8 µM and 181 µM | [9] 64.9 µM [middle of 4 runs] | [10] 40.8 µM | [11] 20 µM | [13] 47.3 µM
inactive: [17] | [8] | [9] | [10] | [11] | [12] | [13] | [14] | [15] | [16]

CCCCCCCCCCCC(=O)O
active: [9] 60 µM | [10] 167 µM | [18] 117 µM and 60 µM | [14] 100 µM
inactive: [17] | [8] | [9] | [10] | [11] | [12] | [13] | [14] | [15] | [16]

C=C(c1ccc(C(=O)O)cc1)c1cc2c(cc1C)C(C)(C)CCC2(C)C
inactive: [17] | [8] | [9] | [10] | [11] | [18] | [13] | [15] | [16]
active: [17] 31.9 µM | [8] 0.0309 µM | [9] 4.89 µM | [10] 2.99 µM | [18] 11.4 µM | [12] 18.3 µM and 34.7 µM | [15] 31 µM | [16] 19 µM

O=C(c1ccccc1)c1ccccc1
active: [6] 0.304 µM
not listed: [12] | [16] | [19] | [20]
inactive: all other assays above

CCC(=O)O
inactive: [17] | [8] | [9] | [10] | [11] | [18] | [12] | [13] | [14] | [15]
